Source: PubChem BioAssay (Tox21)
Results filed as inconclusive are left out. Activity calls are given as the source filed them. Unless noted, calls come from the whole dose curve; as a rule, active = well fitted curve in the direction sought with a large enough effect in the repeat runs; inconclusive = weak or mixed curves; inactive = no such curve, though single readings can be large; an effect the other way counts as inactive or inconclusive.

How the values were obtained:
[1] = A CellTox Green Cytotoxicity Assay to monitor cytotoxicity in HepG2 cells - 8 hour (AID 1224890); note: nearly all actives have a fitted effect of over 45% in size
Procedure, shortened: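 Continuous culture of HepG2 cells with a membrane-impermeant DNA dye; rising fluorescence marks dead cells. Compound exposure lasted up to 40 h at 37 C, with reads every 8 h from 0 h.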

[2] = qHTS assay to identify small molecule antagonists of the estrogen receptor alpha (ER-alpha) signaling pathway using the BG1 cell line in the presence of 0.1 nM 17-beta-estradiol - cell viability counter screen (AID 1259241); note: nearly all actives have a fitted effect of over 40% in size
Procedure, shortened: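 Viability in VM7Luc4E2 cells after 22 hr compound exposure under 0.1 nM 17beta-estradiol stimulation, by CellTiter-Fluor.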

[3] = qHTS assay to identify small molecule antagonists of the androgen receptor (AR) signaling pathway using the MDA cell line in the presence of 0.5 nM R1881 - cell viability counter screen (AID 1259242); note: nearly all actives have a fitted effect of over 45% in size
Procedure, shortened: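 Fluorescence from CellTiter-Fluor, which reports protease activity of live cells, was read 30 min after reagent addition to MDA-kb2 cells that had been incubated 16 hr with compound and 0.5 nM R1881.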

[4] = target: Estrogen receptor (Homo sapiens) (UniProt P03372); test: qHTS assay to identify small molecule antagonists of the estrogen receptor alpha (ER-alpha) signaling pathway using the BG1 cell line in the presence of 0.1 nM 17-beta-estradiol (AID 1259244); note: nearly all actives have a fitted effect of over 50% in size
Procedure, shortened: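 Quantitative high-throughput screen in VM7Luc4E2 cells: compound plus 0.1 nM E2 (final), 22 h, 37C, 5% CO2; ONE-Glo added, 30 min room temperature, luminescence measured.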

[5] = qHTS assay to identify small molecule phospholipidosis (PLD) inducers (AID 1259344; active = well fitted curve in the direction sought with a large enough effect; an effect the other way counts as inactive or inconclusive)
Procedure, shortened: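 Phospholipidosis is scored by imaging LipidTOX-stained pits in HepG2 cells exposed to compound for 24 h at 37 C; pit counts and integrated intensities per well and per cell serve as outputs.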

[6] = qHTS assay to identify small molecule HDAC inhibitors (AID 1259364); note: nearly all actives have a fitted effect of over 45% in size; note: potency is the fitted concentration of half-maximal effect; for activity change, negative = inhibition: top concentration of the series differs between compounds
Procedure, shortened: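 Endogenous HDAC class I/II activity was measured in wild-type HCT-116 cells by HDAC-Glo luminescence after 2 h compound treatment.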

[7] = qHTS assay to identify small molecule agonists of the sonic hedgehog signaling (Shh) pathway - cell viability counter screen (AID 1259366); note: nearly all actives have a fitted effect of over 50% in size
Procedure, shortened: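 Stable Gli1-Luc NIH/3T3 clone, 2,000 cells/well. Compound exposure 24hr at 37C. Read-out: CellTiter-Fluor fluorescence.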

[8] = qHTS assay to identify small molecule antagonists of the sonic hedgehog signaling (Shh) pathway - cell viability counter screen (AID 1259367); note: nearly all actives have a fitted effect of over 55% in size
Procedure, shortened: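 Cells: 3T3 Gli1-Luc, 2,000/well, 4 hr pre-incubation. Compounds in DMSO, then conditioned medium. Incubation 24 hr, 37C, 5% CO2. CellTiter-Fluor at 23 hr, 1 hr, fluorescence.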

[9] = qHTS assay to identify small molecule HDAC inhibitors - cell viability counter screen (AID 1259365); note: series mostly up to about 92 µM; nearly all actives have a fitted effect of over 50% in size
Procedure, shortened: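 Cytotoxicity was gauged in wild-type HCT-116 cells after a brief 2hr treatment with DMSO-dissolved compounds at 37C and 5% CO2, using CellTiter-Glo luminescence developed for 30min at room temperature.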
% is set by controls: 0 for no effect and ±100 for the full control effect.

Estrogen receptor (Homo sapiens), sequence (P03372 whole entry, looked up): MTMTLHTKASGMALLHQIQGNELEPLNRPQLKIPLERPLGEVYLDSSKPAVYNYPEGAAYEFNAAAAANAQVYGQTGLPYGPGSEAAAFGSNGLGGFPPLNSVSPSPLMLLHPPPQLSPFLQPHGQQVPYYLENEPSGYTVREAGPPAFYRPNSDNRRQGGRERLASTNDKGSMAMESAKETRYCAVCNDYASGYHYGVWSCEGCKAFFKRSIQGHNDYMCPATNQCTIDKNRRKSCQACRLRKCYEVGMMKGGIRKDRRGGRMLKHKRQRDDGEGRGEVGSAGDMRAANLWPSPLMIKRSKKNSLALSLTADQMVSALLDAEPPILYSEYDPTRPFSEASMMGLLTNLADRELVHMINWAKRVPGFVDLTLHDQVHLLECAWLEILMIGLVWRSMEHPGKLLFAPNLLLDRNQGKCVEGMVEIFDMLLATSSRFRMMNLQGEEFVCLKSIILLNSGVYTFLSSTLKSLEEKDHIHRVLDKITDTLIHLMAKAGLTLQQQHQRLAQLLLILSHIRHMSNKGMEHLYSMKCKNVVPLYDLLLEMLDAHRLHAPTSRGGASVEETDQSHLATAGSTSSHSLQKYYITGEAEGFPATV

CC(=O)OCC(=O)[C@@]1(O)CC[C@H]2[C@@H]3CCC4=CC(=O)CC[C@]4(C)[C@H]3C(=O)C[C@@]21C
inactive: Potency [1] | outcome [2] | Potency [3] | outcome [4] | Potency [5] | Potency [6] | Potency [7] | Potency [8]

c1cnc(N2CCN(Cc3ccc4c(c3)OCO4)CC2)nc1
inactive: Potency [1] | outcome [2] | Potency [3] | outcome [4] | Potency [5] | Potency [6] | outcome [9] | Potency [7] | Potency [8]

O=C[C@H](O)[C@@H](O)[C@H](O)[C@H](O)CO
inactive: Potency [1] | outcome [2] | Potency [3] | outcome [4] | PLD induction [5] -4.07% [at 7.66 µM] | Potency [6] | outcome [9] | Potency [7] | Potency [8]

CCCCC(CC)COC(=O)c1ccccc1O (configuration not stated)
inactive: Potency [1] | outcome [2] | Potency [3] | outcome [4] | Potency [5] | Potency [6] | outcome [9] | Potency [7] | Potency [8]

Cc1nc2c([nH]1)c(=O)n(C)c(=O)n2Cc1ccco1
inactive: Potency [1] | outcome [2] | Potency [3] | outcome [4] | Potency [5] | outcome [9] | Potency [7] | Potency [8]

O=c1cc(CO)occ1O
inactive: Potency [1] | outcome [2] | Potency [3] | outcome [4] | Potency [5] | Potency [6] | outcome [9] | Potency [7] | Potency [8]

Cc1cc(O)cc2c1O[C@](C)(CCC[C@H](C)CCC[C@H](C)CCCC(C)C)CC2
inactive: Potency [1] | outcome [2] | Potency [3] | outcome [4] | Potency [5] | outcome [9] | Potency [7] | Potency [8]

N[C@@H](C(=O)N[C@@H]1C(=O)N2C(C(=O)O)=C(Cl)CS[C@H]12)c1ccccc1
inactive: cytotoxicity increase [1] -13.7% [at 6.97 µM] | activity change, negative = cytotoxicity [2] 0.43% [at 8.39 µM] | viability change, negative = cytotoxic [3] 4.33% [at 8.39 µM] | activity change, negative = inhibition [4] 7.81% [at 8.39 µM] | Potency [5] | activity change, negative = inhibition [6] 5.64% [at 8.39 µM] | activity change, negative = cytotoxicity [9] -0.59% [at 8.39 µM] | viability change, negative = cytotoxic [7] 1.34% [at 8.39 µM] | viability change, negative = cytotoxic [8] 3.69% [at 8.39 µM]

CC(C(=O)O)c1ccc(CC2CCCC2=O)cc1 (configuration not stated)
inactive: Potency [1] | outcome [2] | Potency [3] | outcome [4] | Potency [5] | outcome [9] | Potency [8]

O=C(O)Cc1ccc(CCNS(=O)(=O)c2ccc(Cl)cc2)cc1
inactive: Potency [1] | outcome [2] | Potency [3] | outcome [4] | Potency [5] | Potency [6] | outcome [9] | Potency [8]

Cc1cccn2c(=O)c(-c3nnn[nH]3)cnc12
inactive: cytotoxicity increase [1] 3.76% [at 15.8 µM] | activity change, negative = cytotoxicity [2] 2.88% [at 19 µM] | viability change, negative = cytotoxic [3] 3.32% [at 19 µM] | activity change, negative = inhibition [4] 3.45% [at 19 µM] | Potency [5] | activity change, negative = cytotoxicity [9] -4.27% [at 19 µM] | viability change, negative = cytotoxic [7] 4.51% [at 19 µM] | Potency [8]

N=C(N)c1ccc2cc(OC(=O)c3ccc(N=C(N)N)cc3)ccc2c1
active: Potency [6] 0.0596 µM
inactive: Potency [1] | outcome [2] | Potency [3] | outcome [4] | Potency [5] | outcome [9] | Potency [8]

CCO/C([O-])=N/c1c[n+](N2CCOCC2)no1
inactive: Potency [1] | outcome [2] | Potency [3] | outcome [4] | Potency [5] | Potency [6] | outcome [9] | Potency [8]

N=c1nc(N2CCCCC2)cc(N)n1O
inactive: Potency [1] | outcome [2] | Potency [3] | outcome [4] | Potency [5] | Potency [6] | outcome [9] | Potency [7] | Potency [8]

Nc1cc(=O)[nH]c(N)n1
inactive: Potency [1] | outcome [2] | Potency [3] | outcome [4] | PLD induction [5] 1.63% [at 7.66 µM] | Potency [6] | outcome [9] | Potency [7] | Potency [8]

c1ccc([C@H]2CN3CCSC3=N2)cc1
inactive: Potency [1] | outcome [2] | Potency [3] | outcome [4] | Potency [5] | Potency [6] | outcome [9] | Potency [7] | Potency [8]

Cn1cc(S(C)=O)c(=O)c2ccc(F)cc21 (configuration not stated)
inactive: Potency [1] | outcome [2] | Potency [3] | outcome [4] | Potency [5] | Potency [6] | outcome [9] | Potency [7] | Potency [8]

Cc1ccc(=O)n(-c2ccccc2)c1
inactive: Potency [1] | outcome [2] | Potency [3] | outcome [4] | Potency [5] | Potency [6] | outcome [9] | Potency [7] | Potency [8]

CC(C)c1cc2c(cc1S(=O)(=O)O)[C@@]1(C)CCC[C@@](C)(C(=O)O)[C@@H]1CC2
inactive: Potency [1] | outcome [2] | Potency [3] | outcome [4] | Potency [5] | Potency [6] | outcome [9] | Potency [7] | Potency [8]

CN1CCC(=C2c3ccccc3CC(=O)c3sccc32)CC1
inactive: Potency [1] | outcome [2] | Potency [3] | outcome [4] | Potency [6] | outcome [9] | Potency [7] | Potency [8]

CCCCCCCCCCCCCCCCC
inactive: Potency [1] | outcome [2] | Potency [3] | outcome [4] | Potency [6] | outcome [9] | Potency [7] | Potency [8]

OCCOc1ccc(OCCO)cc1
inactive: Potency [1] | outcome [2] | Potency [3] | outcome [4] | Potency [6] | outcome [9] | Potency [8]

CCOC(=O)C(=O)OCC
inactive: Potency [1] | outcome [2] | Potency [3] | outcome [4] | Potency [6] | outcome [9] | Potency [7] | Potency [8]

CC(C)(O)C#CC(C)(C)O
inactive: Potency [1] | outcome [2] | Potency [3] | outcome [4] | Potency [6] | outcome [9] | Potency [7] | Potency [8]

CN1CCCC1
inactive: Potency [1] | outcome [2] | Potency [3] | outcome [4] | Potency [6] | outcome [9] | Potency [7] | Potency [8]

CCCCCOC(=O)CCCCC
inactive: Potency [1] | outcome [2] | Potency [3] | outcome [4] | Potency [6] | outcome [9] | Potency [7] | Potency [8]
